Assay results: PubChem BioAssay (NCI)
The panel holds about 79,000 compounds, 15% with a hit somewhere; the sample as a whole holds those more often. Active and inactive are the calls of the source. Cut-off read from the data, not from the text of the source: active = growth inhibition above about 70%; inactive = the rest.

Experiments:
[1] = NCI Yeast Anticancer Drug Screen. Data for the rad52 strain (AID 147);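 note: 0% = growth of vehicle-treated control cultures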; details: S. cerevisiae rad52 mutant growth inhibition, stronger effect = higher value
Outline: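 Genetically altered yeast (DNA damage repair defect) treated with compound; inhibition calculated relative to vehicle.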

[2] = NCI Yeast Anticancer Drug Screen. Data for the wt1 strain (AID 149);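 note: 0% = growth of vehicle-treated wt1 cultures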; details: S. cerevisiae wt1 strain (SPY 50644) growth inhibition, stronger effect = higher value
Outline: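 Compounds are added to wt1 yeast cultures. Growth is then measured. Inhibition is expressed relative to vehicle-treated controls.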

[3] = NCI Yeast Anticancer Drug Screen. Data for the rad50 strain (AID 155);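 note: 0% = growth of vehicle-only cultures of the same strain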; details: S. cerevisiae rad50 strain growth inhibition, stronger effect = higher value
Outline: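 Inhibition values express reduced yeast growth in compound-treated cultures relative to vehicle-treated controls.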

[4] = NCI Yeast Anticancer Drug Screen. Data for the mec2-1 strain (AID 157); details: S. cerevisiae mec2-1 strain, stronger effect = higher value
Outline: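 Cells of the genetically defined mec2-1 yeast strain are incubated with test compound. Inhibition of growth is calculated against vehicle-treated controls.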

[5] = NCI Yeast Anticancer Drug Screen. Data for the rad14 strain (AID 159);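 note: 0% = growth of vehicle-treated control cultures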; details: S. cerevisiae rad14 strain growth inhibition, stronger effect = higher value
Outline: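 A mutant yeast strain defective in DNA damage repair is treated with compound; inhibition of its growth is scored against untreated, vehicle-exposed cultures.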

[6] = NCI Yeast Anticancer Drug Screen. Data for the sgs1 mgt1 strain (AID 161);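 note: 0% = growth of cultures given vehicle only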; details: S. cerevisiae sgs1 mgt1 strain, stronger effect = higher value
Outline: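 Mutant yeast exposed to compound; growth scored against vehicle-only wells.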

[7] = NCI Yeast Anticancer Drug Screen. Data for the CLN2oe strain (AID 163);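 note: 0% = growth of vehicle-only control cultures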; details: S. cerevisiae CLN2oe strain, stronger effect = higher value
Outline: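 Strain altered in cell-cycle control, incubated with compound; growth compared to solvent-treated controls.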

[8] = NCI Yeast Anticancer Drug Screen. Data for the cln2 rad14 strain (AID 165);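 note: 0% = growth equal to vehicle treated cultures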; details: S. cerevisiae cln2 rad14 strain, stronger effect = higher value
Outline: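 The screen exposed genetically defined yeast (cln2 rad14) to test compounds and scored growth inhibition relative to vehicle-treated controls.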

[9] = NCI Yeast Anticancer Drug Screen. Data for the bub3 strain (AID 167); details: S. cerevisiae bub3 mutant strain, stronger effect = higher value
Outline: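 Steps: expose the mutant yeast strain to compound; grow alongside vehicle-treated cultures; measure growth; express inhibition against the vehicle cultures.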

[10] = NCI Yeast Anticancer Drug Screen. Data for the mlh1 strain (AID 171);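 note: 0% = growth of vehicle-treated control cultures of the same strain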; details: S. cerevisiae mlh1 strain growth inhibition, stronger effect = higher value
Outline: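 Yeast screen: mutant strain plus compound, growth scored against vehicle control wells.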

[11] = NCI Yeast Anticancer Drug Screen. Data for the sgs1 strain (AID 173);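 note: 0% = growth of vehicle-only control cultures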; details: S. cerevisiae sgs1 mutant, stronger effect = higher value
Outline: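 Inhibition of yeast growth served as the measure. The mutant strain was treated with each compound, and growth was normalised to cultures receiving vehicle alone.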

[12] = NCI Yeast Anticancer Drug Screen. Data for the mlh1 rad18 strain (AID 175); details: S. cerevisiae mlh1 rad18 strain growth inhibition, stronger effect = higher value
Outline: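 Compound-treated yeast growth, normalised to vehicle controls. Strain bears defined DNA repair mutations.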

[13] = NCI Yeast Anticancer Drug Screen. Data for the rad18 strain (AID 177); details: S. cerevisiae rad18 mutant growth inhibition, stronger effect = higher value
Outline: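 Inhibition values reflect reduced yeast growth compared with vehicle-treated controls, using a strain engineered with a DNA damage repair defect.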

[14] = at 5.0 µM (retest, dose inferred, filed as 0.5)
[15] = at 50.0 µM (retest, dose inferred, filed as 5.0)

Measured: growth inhibition

CCN1/C(=C/c2ccc3ccccc3[n+]2CC)C=Cc2ccccc21
inactive: [1]; at 1.2 µM -19% | [1]; at 3.7 µM -14% | [2]; at 1.2 µM -13% | [2]; at 3.7 µM -12% | [3]; at 1.2 µM -3% | [3]; at 3.7 µM -2% | [4]; at 1.2 µM -3% | [4]; at 3.7 µM 16% | [5]; at 1.2 µM -27% | [5]; at 3.7 µM 1% | [6]; [14] 7% | [7]; at 1.2 µM 0% | [7]; at 3.7 µM 10% | [8]; [14] 58% | [9]; at 1.2 µM -3% | [9]; at 3.7 µM 37% | [9]; [14] 42% | [10]; at 1.2 µM -27% | [10]; at 3.7 µM -15% | [10]; at 11.0 µM 41% | [11]; at 1.2 µM -9% | [11]; at 3.7 µM -17% | [13]; at 1.2 µM -5% | [13]; at 3.7 µM -4%
active: [1]; at 11.0 µM 87% | [1]; at 33.0 µM 98% | [1]; at 100.0 µM 98% | [2]; at 11.0 µM 75% | [2]; at 33.0 µM 99% | [2]; at 100.0 µM 99% | [3]; [14] 99% | [3]; at 11.0 µM 81% | [3]; at 33.0 µM 97% | [3]; [15] 97% | [3]; at 50.0 µM 90.5% | [3]; at 100.0 µM 96% | [4]; [14] 99% | [4]; at 11.0 µM 98% | [4]; at 33.0 µM 99% | [4]; [15] 98% | [4]; at 50.0 µM 92% | [4]; at 100.0 µM 99% | [5]; at 11.0 µM 98% | [5]; at 33.0 µM 98% | [5]; at 100.0 µM 98% | [6]; [15] 98% | [6]; at 50.0 µM 93% | [7]; at 11.0 µM 94% | [7]; at 33.0 µM 99% | [7]; at 100.0 µM 98% | [8]; [15] 100% | [8]; at 50.0 µM 90.9% | [9]; at 11.0 µM 96% | [9]; at 33.0 µM 98% | [9]; [15] 99% | [9]; at 50.0 µM 91% | [9]; at 100.0 µM 98% | [10]; at 33.0 µM 97% | [10]; at 100.0 µM 97% | [11]; at 11.0 µM 93% | [11]; at 33.0 µM 97% | [11]; at 100.0 µM 97% | [12]; [14] 100% | [12]; [15] 99% | [12]; at 50.0 µM 90.2% | [13]; at 11.0 µM 90% | [13]; at 33.0 µM 96% | [13]; at 100.0 µM 97%
